We go through 11 molecules from PubChem BioAssay (EPA / NIEHS).

Inconclusive results are not listed. The source made the active and inactive calls. How the source made its calls, unless noted: active means hit-call score of the fitted dose curve at least 0.9, where 1 is the maximum; inactive means score below 0.9.

Assay [1] is described as follows: CCTE_Deisenroth_5AR_NBTE_donor: CCTE's 5alpha-reductase NanoBRET Target Engagement Assay […], Deisenroth Lab (AID 2284319). To be noted: actives raise or lower the signal. The procedure, abridged:
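SRD5A2-NanoLuc, HEK293T, 20 h expression. Chemical 10 nM - 29.9 uM, 8 conc, duplicate; 3 h preincubation + 2 h testosterone tracer. Nano-Glo substrate plus extracellular NanoLuc inhibitor; donor lum 460 nm. DMSO baseline, bidirectional fit.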
(BRET reads energy transfer from a luciferase to a nearby fluorophore.)

Assay [2] in a line: CCTE_Deisenroth_5AR_NBTE_acceptor: CCTE's 5alpha-reductase NanoBRET Target Engagement Assay - Autofluorescence Screen, Deisenroth Lab (AID 2284321). To be noted: actives raise or lower the signal. The procedure, abridged: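 Acceptor-channel fluorescence flags artifacts, with excitation fixed at 460 nm. Nominal 100 uM chemical samples were read in triplicate runs, and signal changes were fitted in both directions relative to DMSO.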

Another assay concerns SRD5A2 (gene 6716). In words: CCTE_Deisenroth_5AR_NBTE_ratio: CCTE's 5alpha-reductase NanoBRET Target Engagement Assay - Ratio, Deisenroth Lab (AID 2284322). To be noted: actives raise or lower the signal. The procedure, abridged: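 SRD5A2-NanoLuc HEK293T; cmpd 10 nM-29.9 uM, 3 h preinc + testosterone tracer 2 h; NanoBRET ratio 650/460; bidirectional fit vs DMSO.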
The nature of assay [3]: VALA_MIGHUV2_Bcatenin: VALA Sciences human Umbilical Vein Endothelial Cell Migration (MIGHUV) Assay, Nuclear Translocation of beta-Catenin after Recovery (AID 2284315; active means hit-call score of the fitted dose curve at least 0.9, where 1 is the maximum). The procedure, abridged: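 Nuclear beta-catenin imaged by immunofluorescence with Hoechst counterstain in fixed HUVEC, 24 h after scratch wounding and chemical addition. Six-point concentration-response in triplicate; activity scored as signal increase over 0.1% DMSO vehicle.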

A short description of assay [4]: VALA_MIGHUV2_WoundArea: VALA Sciences human Umbilical Vein Endothelial Cell Migration (MIGHUV) Assay, Area of Scratch Wound after Recovery (AID 2284316; active means hit-call score of the fitted dose curve at least 0.9, where 1 is the maximum). The procedure, abridged: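 Wound-area endpoint read by fluorescence imaging of Hoechst-stained nuclei after a 24 h recovery period following scratch of HUVEC monolayers (9000 cells/well). Chemicals dosed within 30 min post-scratch, triplicate 6-point series, 0.1% DMSO vehicle; Cytochalasin D positive control.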

Assay [5] can be described thus: VALA_TUBHUV_Antagonist_TubuleLength: VALA Sciences human Umbilical Vein Endothelial Tubule Formation (TUBHUV) Antagonism Assay (AID 2284325; active means hit-call score of the fitted dose curve at least 0.9, where 1 is the maximum). The procedure, abridged:
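Tubule length was imaged via CD31 immunofluorescence after a further 3-day compound exposure in 10 ng/ml VEGF, following 3-day pre-culture of HUVEC with HDF at 1:3. Vehicle 0.1% DMSO; suramin (100 uM) inhibition control.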

The nature of assay [6]: CCTE_Mundy_HCI_iCellGluta_NOG_NeuriteLength: CCTE's Neurite Outgrowth Assay in iCellGluta cells for Neurite Length, Mundy Lab (AID 2284318; active means hit-call score of the fitted dose curve at least 0.9, where 1 is the maximum). The procedure, abridged:
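Automated high-content imaging of betaIII-tubulin (Alexa Fluor-488) and Hoechst-stained cells gave neurite length, normalized to the DMSO baseline.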

Another assay relates to TTR (gene 7276). In words: CCTE_GLTED_hTTR_0.5uM: CCTE's human Transthyretin (hTTR) Inhibition Assay, with 0.5uM TTR, Great Lakes Toxicology and Ecology Division (GLTED) Lab (AID 2284320). The procedure, abridged:
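Probe (ANSA) displacement from 0.5 uM human transthyretin was followed by fluorescence (ex 380, em 475) after a 2 h incubation with chemical. Activity was scored as signal loss and fitted positively relative to DMSO.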

Assay [7] in a line: IUF_NPC2-5_viability_120hr: Viability Assessment at 120 hours in the Leibniz Research Institute for Environmental Medicine (IUF) Neural Progenitor Cell Migration and Differentiation Assay (NPC2-5) (AID 2284312). The procedure, abridged:
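Human fetal (GW 16-19) neural progenitor spheres of 0.3 mm were plated on poly-D-lysine/laminin in N2 differentiation medium and exposed from day 0 for 120 h, with half-medium refresh at day 3. Viability was read as alamar blue resazurin-to-resorufin fluorescence against DMSO.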

For the molecule `O=P(OCC(Br)CBr)(OCC(Br)CBr)OCC(Br)CBr` (stereo not drawn), the result in [1] and in [2] was inactive. Also, the AC50 with SRD5A2 (gene 6716) was 26.8 µM (active).
For `Cc1ccc(N)cc1N`, the molecule was called inactive in [3], in assay [4] and in assay [5].
Consider `O=C(O)C=CC(F)(C(F)(F)F)C(F)(F)F`, for which the result in [6] was inactive. The AC50 with TTR (gene 7276) was 9.44 µM (active).
In the case of `O=C(O)C(F)(OC(F)(F)C(F)(F)C(F)(F)F)C(F)(F)F` (stereo not drawn), the outcome in assay [7] and in assay [6] was inactive.
As to `CC(C)(C)c1ccccc1OP(=O)(Oc1ccccc1)Oc1ccccc1`, the result in [7] was inactive.
Regarding `OCC(F)(F)OC(F)(F)C(F)(F)OC(F)(F)C(F)(F)OC(F)(F)CO`, the AC50 in the assay on TTR (gene 7276) is 9.52 µM (active).
Take `ClC1=C(Cl)C2(Cl)C3C(Cl)C(Cl)CC3C1(Cl)C2(Cl)Cl` (stereo not drawn): the result (in [1]; in assay [2]; in the assay on SRD5A2 (gene 6716)) was inactive.
As to `CC1(C)CN=C(NN=C(/C=C/c2ccc(C(F)(F)F)cc2)/C=C/c2ccc(C(F)(F)F)cc2)NC1`, the AC50 (in assay [1]; in assay [2]; in the assay with SRD5A2 (gene 6716)) was 50 µM (active) throughout.
In the case of `CCCCOCCOP(=O)(OCCOCCCC)OCCOCCCC`, the molecule was classed as inactive in [7].
As to `CCOc1ccc(C(C)(C)COCc2cccc(Oc3ccccc3)c2)cc1`, the outcome in [7] and in [6] was inactive.
As for `CO/N=C(/C(=O)OC)c1ccccc1COc1ccccc1C`, in [7], the call was inactive. Moreover, in assay [6], the AC50 was 19.7 µM (active).

For orientation: AC50 means the concentration at which the activity in the assay is half-maximal.
